Common to all, as to conditions: Compound concentration 20.0 uM
The target of assay [1] is Tyrosine-protein kinase ABL1 (Homo sapiens) (UniProt P00519).
The target in assay [2] is Bromodomain-containing protein 4 (Homo sapiens) (UniProt O60885).
Assay [3] has as its target Cyclin-dependent kinase 2 (Homo sapiens) (UniProt P24941).
Assay [4] concerns the target Casein kinase I isoform delta (Homo sapiens) (UniProt P48730).
The target in assay [5] is Glycogen synthase kinase-3 beta (Homo sapiens) (UniProt P49841).
In assay [6] the target is Mitogen-activated protein kinase 1 (Homo sapiens) (UniProt P28482).
Assay [7] deals with T1, Aurora kinase A (Homo sapiens) (UniProt O14965).
T1 sequence (whole entry): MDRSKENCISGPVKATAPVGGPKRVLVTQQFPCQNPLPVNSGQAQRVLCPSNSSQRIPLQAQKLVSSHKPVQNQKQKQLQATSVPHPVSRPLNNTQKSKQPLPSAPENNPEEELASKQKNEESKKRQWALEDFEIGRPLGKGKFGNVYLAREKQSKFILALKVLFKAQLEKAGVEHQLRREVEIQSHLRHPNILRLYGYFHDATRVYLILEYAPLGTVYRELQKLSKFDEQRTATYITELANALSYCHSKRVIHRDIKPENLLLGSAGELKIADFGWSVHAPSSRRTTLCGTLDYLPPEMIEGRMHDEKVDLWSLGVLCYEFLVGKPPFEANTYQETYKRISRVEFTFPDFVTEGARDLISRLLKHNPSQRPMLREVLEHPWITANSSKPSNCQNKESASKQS

In assay [8] the target is T2, Transcription intermediary factor 1-alpha (Homo sapiens) (UniProt O15164).
T2 sequence (whole entry): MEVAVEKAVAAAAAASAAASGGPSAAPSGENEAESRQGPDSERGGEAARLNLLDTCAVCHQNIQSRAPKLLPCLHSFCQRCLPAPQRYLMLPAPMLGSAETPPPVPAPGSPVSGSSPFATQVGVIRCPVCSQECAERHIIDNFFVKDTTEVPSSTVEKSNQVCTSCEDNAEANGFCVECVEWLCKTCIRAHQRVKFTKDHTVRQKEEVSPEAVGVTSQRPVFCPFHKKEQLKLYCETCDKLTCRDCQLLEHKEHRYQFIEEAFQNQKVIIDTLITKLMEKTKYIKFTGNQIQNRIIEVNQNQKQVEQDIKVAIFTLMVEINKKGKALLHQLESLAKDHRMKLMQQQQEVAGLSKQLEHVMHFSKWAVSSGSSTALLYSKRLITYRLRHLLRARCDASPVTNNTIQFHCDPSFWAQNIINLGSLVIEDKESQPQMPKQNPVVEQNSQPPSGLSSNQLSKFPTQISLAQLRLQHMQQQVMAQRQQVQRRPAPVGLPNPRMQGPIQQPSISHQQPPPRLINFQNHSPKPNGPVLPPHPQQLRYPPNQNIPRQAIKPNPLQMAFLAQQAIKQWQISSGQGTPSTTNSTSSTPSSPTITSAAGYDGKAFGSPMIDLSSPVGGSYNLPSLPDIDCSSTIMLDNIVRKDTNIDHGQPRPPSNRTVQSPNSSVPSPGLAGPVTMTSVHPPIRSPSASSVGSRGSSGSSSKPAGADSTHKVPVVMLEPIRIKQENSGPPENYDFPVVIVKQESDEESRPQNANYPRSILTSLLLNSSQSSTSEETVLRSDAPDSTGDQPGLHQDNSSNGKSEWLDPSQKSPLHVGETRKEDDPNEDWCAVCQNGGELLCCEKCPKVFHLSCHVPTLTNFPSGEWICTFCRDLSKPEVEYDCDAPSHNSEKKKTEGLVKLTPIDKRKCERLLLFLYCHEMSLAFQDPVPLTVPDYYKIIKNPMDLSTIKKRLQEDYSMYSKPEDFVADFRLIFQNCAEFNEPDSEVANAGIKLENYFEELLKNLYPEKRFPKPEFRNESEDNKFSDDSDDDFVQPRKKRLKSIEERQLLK

This passage reports ΔTm results from ChEMBL document CHEMBL5724796, “Tm Shift (DSF) assay results for EUbOPEN Chemogenomics Library” (2024).

Residues, ends and D or L forms follow the SMILES beside them.

Casein kinase I isoform delta (Homo sapiens), sequence (P48730 whole entry, looked up, canonical isoform): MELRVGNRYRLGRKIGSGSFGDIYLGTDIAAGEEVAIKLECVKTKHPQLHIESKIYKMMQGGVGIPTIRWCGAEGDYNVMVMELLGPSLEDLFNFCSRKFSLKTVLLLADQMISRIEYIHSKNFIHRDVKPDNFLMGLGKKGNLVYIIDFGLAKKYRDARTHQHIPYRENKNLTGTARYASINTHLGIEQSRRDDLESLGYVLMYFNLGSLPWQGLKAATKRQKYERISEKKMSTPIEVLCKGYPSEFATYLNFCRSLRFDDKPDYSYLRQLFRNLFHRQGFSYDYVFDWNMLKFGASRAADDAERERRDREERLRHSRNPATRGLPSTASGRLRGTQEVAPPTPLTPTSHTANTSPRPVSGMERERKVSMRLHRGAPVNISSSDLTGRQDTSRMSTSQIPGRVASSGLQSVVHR
Tyrosine-protein kinase ABL1 (Homo sapiens), sequence (P00519 whole entry): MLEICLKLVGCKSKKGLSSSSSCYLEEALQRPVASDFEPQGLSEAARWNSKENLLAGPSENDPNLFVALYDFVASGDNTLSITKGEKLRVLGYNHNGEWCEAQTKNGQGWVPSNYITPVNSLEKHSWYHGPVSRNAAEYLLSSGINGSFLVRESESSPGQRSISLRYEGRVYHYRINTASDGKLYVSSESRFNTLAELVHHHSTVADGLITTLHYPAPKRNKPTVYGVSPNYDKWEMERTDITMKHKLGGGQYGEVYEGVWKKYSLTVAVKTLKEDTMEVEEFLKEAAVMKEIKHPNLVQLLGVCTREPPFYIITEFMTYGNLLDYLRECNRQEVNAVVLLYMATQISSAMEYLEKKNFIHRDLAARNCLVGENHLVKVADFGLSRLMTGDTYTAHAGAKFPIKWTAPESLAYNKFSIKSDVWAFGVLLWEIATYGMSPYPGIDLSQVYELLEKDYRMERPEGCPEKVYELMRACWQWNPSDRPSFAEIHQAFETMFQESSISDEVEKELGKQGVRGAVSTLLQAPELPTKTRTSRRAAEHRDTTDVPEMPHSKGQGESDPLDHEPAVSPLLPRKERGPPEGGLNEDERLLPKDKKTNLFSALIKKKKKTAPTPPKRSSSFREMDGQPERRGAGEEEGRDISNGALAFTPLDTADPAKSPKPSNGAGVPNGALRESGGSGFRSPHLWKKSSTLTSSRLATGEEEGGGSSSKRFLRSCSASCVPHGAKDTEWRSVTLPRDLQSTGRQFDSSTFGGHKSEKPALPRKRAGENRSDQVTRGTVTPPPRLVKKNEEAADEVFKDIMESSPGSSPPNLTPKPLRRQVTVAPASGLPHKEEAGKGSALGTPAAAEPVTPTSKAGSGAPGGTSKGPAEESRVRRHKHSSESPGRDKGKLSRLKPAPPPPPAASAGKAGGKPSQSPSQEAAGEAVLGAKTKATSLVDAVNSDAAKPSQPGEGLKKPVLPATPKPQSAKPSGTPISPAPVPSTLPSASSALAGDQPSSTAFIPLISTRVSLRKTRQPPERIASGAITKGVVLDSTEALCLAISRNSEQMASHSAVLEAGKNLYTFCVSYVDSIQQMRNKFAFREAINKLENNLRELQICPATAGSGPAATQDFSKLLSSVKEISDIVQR
Mitogen-activated protein kinase 1 (Homo sapiens), sequence (P28482 whole entry): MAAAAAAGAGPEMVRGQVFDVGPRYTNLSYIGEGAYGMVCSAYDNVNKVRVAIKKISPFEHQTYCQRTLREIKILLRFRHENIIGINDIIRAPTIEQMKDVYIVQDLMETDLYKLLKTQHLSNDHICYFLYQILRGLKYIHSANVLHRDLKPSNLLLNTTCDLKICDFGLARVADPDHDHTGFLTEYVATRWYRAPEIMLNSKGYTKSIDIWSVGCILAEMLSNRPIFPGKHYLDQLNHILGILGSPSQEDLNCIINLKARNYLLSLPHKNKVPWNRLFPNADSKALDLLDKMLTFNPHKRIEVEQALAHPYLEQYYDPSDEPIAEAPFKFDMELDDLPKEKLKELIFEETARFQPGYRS
Glycogen synthase kinase-3 beta (Homo sapiens), sequence (P49841 whole entry, looked up): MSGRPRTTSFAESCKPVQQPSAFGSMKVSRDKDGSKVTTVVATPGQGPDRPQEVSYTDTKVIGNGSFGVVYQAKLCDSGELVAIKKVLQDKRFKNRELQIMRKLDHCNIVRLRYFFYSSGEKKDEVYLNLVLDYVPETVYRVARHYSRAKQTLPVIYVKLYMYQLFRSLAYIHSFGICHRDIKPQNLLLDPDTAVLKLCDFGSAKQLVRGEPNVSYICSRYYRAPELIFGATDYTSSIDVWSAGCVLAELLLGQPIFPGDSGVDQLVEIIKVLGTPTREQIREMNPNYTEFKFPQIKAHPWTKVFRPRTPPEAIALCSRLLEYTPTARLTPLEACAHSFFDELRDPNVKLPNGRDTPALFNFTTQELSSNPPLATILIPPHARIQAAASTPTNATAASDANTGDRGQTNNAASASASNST

What is called ΔTm is the shift of the melting midpoint relative to a reference. With `CN(CCC(Oc1ccc(-c2ccccc2)cc1)c1ccc(F)cc1)CC(=O)O` (stereo unspecified), the ΔTm in assay [1] was 0.52 °C; in assay [2] it was 2.4 °C; in assay [3], 1.59 °C; in assay [4], -0.12 °C; in assay [5] it was -0.74 °C; in assay [6], 0.42 °C. The ΔTm was -1.88 °C in assay [7] and -0.18 °C in assay [8].

With `COc1cc2c(NC3CCN(C)CC3)nc(N3CCCN(C)CC3)nc2cc1OCCCN(C)C`, the ΔTm in assay [1] was 0.04 °C; in assay [2], -1.01 °C; in assay [3], 0.12 °C; in assay [4] it was 0.25 °C; in assay [5], -0.54 °C; in assay [6], 0.4 °C. The ΔTm in assay [7] is -1.36 °C; in assay [8] it was -0.25 °C.

`CC(C)c1c(-c2cnn(C(C)(C)C)c2)[nH]c2c(C#N)cnn2c1=O`: the ΔTm in assay [1] was 0.32 °C; in assay [2] it was -1.11 °C; in assay [3], 0.15 °C; in assay [4], -0.24 °C; in assay [5] it was 0.53 °C; in assay [6], 0.3 °C. Besides, the ΔTm in assay [7] was -0.18 °C; in assay [8], 0.36 °C.

Take `COc1cc2c(NC3CCN(C)CC3)cc(-c3ccc(C)o3)nc2cc1OCCCN1CCCC1`: the ΔTm in assay [1] amounted to 0.3 °C; in assay [2], 0.18 °C; in assay [3], 0.69 °C; in assay [4], 0.17 °C; in assay [5], 0.49 °C; in assay [6], 0.01 °C. For the same molecule, the ΔTm in assay [7] is 0.09 °C; in assay [8] it was -0.54 °C.

Consider `CN(CCCN1c2ccccc2CCc2ccccc21)CC(=O)c1ccc(Cl)cc1`, for which the ΔTm is -0.37 °C in assay [1]; -0.08 °C in assay [2]; 0.04 °C in assay [3]; -0.19 °C in assay [4]; -0.11 °C in assay [5]; 0.76 °C in assay [6]. Moreover, the ΔTm in assay [7] is -1.35 °C; in assay [8] it was 0.15 °C.

Regarding `COC(=O)C1=C(C(=O)OC)[C@@]2([C@@H](Cc3ccc(C)cc3)Nc3ccccc3)C=C[C@@H]1O2`, the ΔTm was 0.44 °C in assay [1]; -0.64 °C in assay [2]; 0.54 °C in assay [3]; -0.66 °C in assay [4]; -1.68 °C in assay [5]; -0.27 °C in assay [6]. The results for the ΔTm in assay [7] and in assay [8] were -2.34 °C and 1.28 °C, respectively.

With `CC(C)[C@@H]1C(=O)N(S(C)(=O)=O)[C@@H]2CCN(C(=O)/C=C/CN3CCCCC3)[C@H]21`, the ΔTm in assay [1] is 0.18 °C; in assay [2], -2.34 °C; in assay [3], 0.22 °C; in assay [4], 0.11 °C; in assay [5], -1.7 °C; in assay [6], 0.03 °C. The ΔTm is -0.54 °C in assay [7] and -1.12 °C in assay [8].

Take `N#Cc1c(N)[nH]c2cc(/C=C/c3cccc(F)c3)ccc12`: the ΔTm in assay [1] is 1.1 °C; in assay [2], 3.17 °C; in assay [3], 2.67 °C; in assay [4], -0.33 °C; in assay [5], -0.5 °C; in assay [6] it was 1.9 °C. Besides, the thermal shift (ΔTm) stood at 0.33 °C in assay [7] and 1.03 °C in assay [8].

Consider `Cn1c(NCCN(CCO)CCCc2ccc([N+](=O)[O-])cc2)cc(=O)n(C)c1=O`, for which the ΔTm was -0.01 °C in assay [1]; 0.07 °C in assay [2]; 0.08 °C in assay [3]; -0.29 °C in assay [4]; -0.66 °C in assay [5]; 0.09 °C in assay [6]. Moreover, the ΔTm is -1.33 °C in assay [7] and 0.26 °C in assay [8].

Consider `CC(C)N(C(=O)c1cc(F)ccc1Oc1cncnc1N1CC2(CCN(C[C@H]3CC[C@H](NS(C)(=O)=O)CC3)CC2)C1)C(C)C`, for which the ΔTm in assay [1] is 0.57 °C; in assay [2] it was -1.5 °C; in assay [3], 0.13 °C; in assay [4] it was -0.36 °C; in assay [5], -0.7 °C; in assay [6], 0.13 °C. Moreover, the values for the ΔTm in assay [7] and in assay [8] were -2.37 °C and 0.16 °C, respectively.

Regarding `COc1ccc2nc3[nH]nc(C)c3c(NCCOCCO)c2c1`, the ΔTm was 0.63 °C in assay [1]; -1.31 °C in assay [2]; 0.26 °C in assay [3]; 0.76 °C in assay [4]; 2.8 °C in assay [5]; -0.01 °C in assay [6]. Moreover, the ΔTm is 0.31 °C in assay [7] and -0.59 °C in assay [8].

`N[C@@H](CC(=O)N1CCN(C(c2ccc(F)cc2)c2ccc(F)cc2)CC1)C(=O)N1Cc2ccccc2C1`: the ΔTm was -0.03 °C in assay [1]; 0.11 °C in assay [2]; -3.61 °C in assay [3]; -0.26 °C in assay [4]; 0 °C in assay [5]; 0 °C in assay [6]. Further, the ΔTm in assay [7] was 0 °C; in assay [8], -6.21 °C.

As for `N#C[C@@H]1CCCN1C(=O)[C@@H]1CCCN1C(=O)CCCc1ccccc1`, the ΔTm in assay [1] was 0.07 °C; in assay [2], -2.61 °C; in assay [3] it was 0.09 °C; in assay [4] it was 0.05 °C; in assay [5], -0.27 °C; in assay [6] it was 0.11 °C. Also, the ΔTm in assay [7] is -1.43 °C; in assay [8], -0.5 °C.

For `COC(=O)[C@@H]1CC2=CC(=O)CC[C@]2(C)[C@@]23O[C@@H]2C[C@@]2(C)[C@@H](CC[C@@]24CCC(=O)O4)[C@H]13`, the ΔTm in assay [1] was 0.55 °C; in assay [2] it was -1.74 °C; in assay [3] it was -0.21 °C; in assay [4], 0.47 °C; in assay [5] it was -0.8 °C; in assay [6], 0.21 °C. Besides, the ΔTm in assay [7] was -0.81 °C; in assay [8], -0.62 °C.

As to `CN(C)CCCN(CC[C@H](N)C(=O)O)C[C@H]1O[C@@H](n2cnc3c(N)ncnc32)[C@H](O)[C@@H]1O`, the ΔTm in assay [1] is 0.32 °C; in assay [2] it was -2.2 °C; in assay [3], -0.1 °C; in assay [4] it was 0.02 °C; in assay [5], -1.16 °C; in assay [6], 0.04 °C. The results for the ΔTm in assay [7] and in assay [8] were -0.74 °C and -1.49 °C, respectively.

As to `CC[C@H](C)[C@H](NC(C)=O)C(=O)N[C@@H](CCC(=O)O)C(=O)N[C@H](C(=O)N[C@H](C=O)CC(=O)O)[C@@H](C)O` (Ac-IETD-aldehyde), the ΔTm in assay [1] was 0.22 °C; in assay [2], -2.51 °C; in assay [3], -0.65 °C; in assay [4], 0.05 °C; in assay [5] it was -1.72 °C; in assay [6], -0.3 °C. Moreover, the ΔTm in assay [7] is -1.5 °C; in assay [8], -1.13 °C.

As to `CCc1c(-c2ccccc2)c(-c2ccccc2)nn1-c1ccccc1-c1cccc(OCC(=O)O)c1`, the ΔTm in assay [1] was -0.2 °C; in assay [2] it was -8.88 °C; in assay [3], -1.12 °C; in assay [4], -2.01 °C; in assay [5] it was 0 °C; in assay [6], -0.5 °C. For the same molecule, the ΔTm was -3.9 °C in assay [7] and -3.28 °C in assay [8].

In the case of `NC(=O)C1CCCc2c1[nH]c1ccc(Cl)cc21` (stereo unspecified), the ΔTm in assay [1] is 0.6 °C; in assay [2], -2.56 °C; in assay [3], 0.2 °C; in assay [4], -0.38 °C; in assay [5] it was 0.62 °C; in assay [6] it was 0.17 °C. Further, the ΔTm in assay [7] is -0.98 °C; in assay [8], -0.37 °C.

For `O=C(NCCCCCCCCNC(=O)C(Cl)Cl)C(Cl)Cl`, the ΔTm is 0.05 °C in assay [1]; -2.38 °C in assay [2]; -0.1 °C in assay [3]; -0.18 °C in assay [4]; -1.79 °C in assay [5]; -0.02 °C in assay [6]. Further, the ΔTm was -1.73 °C in assay [7] and 1.02 °C in assay [8].

Take `Cn1c(OC[C@H]2CC[C@H](C(F)(F)F)CC2)nn2c(C3CCOCC3)ncc2c1=O`: the ΔTm in assay [1] is 0.42 °C; in assay [2], -3.44 °C; in assay [3] it was -0.19 °C; in assay [4], -0.45 °C; in assay [5] it was 0.18 °C; in assay [6], 0.06 °C. Besides, the ΔTm was -2.37 °C in assay [7] and -1.13 °C in assay [8].

As to `CC(=O)NCC(=O)N1CCC[C@@H]1B(O)O`, the ΔTm in assay [1] was 0.26 °C; in assay [2], -0.72 °C; in assay [3], 1.18 °C; in assay [4], -0.18 °C; in assay [5], -0.78 °C; in assay [6], 0.14 °C. The ΔTm in assay [7] is -1.86 °C; in assay [8] it was 0.93 °C.

For `Cc1cc(-c2ccccc2)cc(C(=O)NNS(=O)(=O)c2ccccc2)c1F`, the ΔTm was 0.58 °C in assay [1]; -6.22 °C in assay [2]; -3.62 °C in assay [3]; 0.42 °C in assay [4]; -3.1 °C in assay [5]; 0 °C in assay [6]. The ΔTm in assay [7] is -4.21 °C; in assay [8] it was -1.85 °C.
